High-throughput results from PubChem.
PD-1 reverse act: activators reversing PD-1 mediated T-cell inhibition; primary human CD4 T cells, PD-L1 beads, CellTiter-Glo 96 h; activation, % (no concentration beside the values); 29,000 tested, under 10 active; AID 2316; call rule not given here;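 further: 0% = median vehicle wells and 100% = positive control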
NOMO-1 viab: STK33 inhibitor candidate reducing NOMO-1 cell viability. NOMO-1 AML viability, CellTiter-Glo luminescence, 72 h. inhibition, % (no concentration beside the values). actives 7.5% (n = 37,000); in the data active means inhibition above about 80%
Shh pathway inh: Sonic Hedgehog pathway inhibition; actives 2.1% (n = 22,000); inhibition, % (test concentration not listed); Shh-LIGHT2 Gli-luciferase reporter, 30 h; AID 2313;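 active means mean inhibition across valid replicates above about 65%, limit read from the data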;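 further: pathway switched on by Shh-conditioned medium diluted 1 in 25 in low serum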
MITF inhib: inhibitors of MITF | TRPM1 promoter luciferase, luminescence, 24 h | inhibition, % (no concentration beside the values) | actives 0.28% (n = 37,000) | AID 2240; in the data active means inhibition above about 85%;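 further: human melanocyte line stably carrying TRPM1 promoter luciferase reporter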
* hit, by the source's call; u = inconclusive; x = no result given. Sampled rows, rich in hits. Any-hit rate of the full collection: about 8.1%.

SMILES | PD-1 reverse act | NOMO-1 viab | Shh pathway inh | MITF inhib
C[C@H]1CN([C@@H](C)CO)C(=O)c2cccc(N(C)C)c2O[C@H]1CN(C)Cc1ccc(C(=O)Nc2ccccc2N)cc1 | -1 | 126* | x | 12
C[C@@H]1CN([C@@H](C)CO)C(=O)c2cccc(NC(=O)Nc3ccc4c(c3)OCO4)c2O[C@@H]1CN(C)Cc1ccc(C(F)(F)F)cc1 | 1 | 82* | 38 | -1
CCn1c(=NC(=O)c2ccc(S(=O)(=O)N(C)C)cc2)sc2ccccc21 | 0 | 87* | -135 | -45
Cc1cccc(-n2c(N)cc(=O)nc2SCC(=O)N2c3ccccc3Sc3ccccc32)c1 | 0 | -2 | x | -6
Cc1ccc(S(=O)(=O)N(C)C[C@@H]2Oc3ccc(NC(=O)Nc4ccc(C(F)(F)F)cc4)cc3CC(=O)N([C@@H](C)CO)C[C@@H]2C)cc1 | -7 | 115* | 43 | 46
O=C(c1ccccc1)c1cc(Cl)ccc1NS(=O)(=O)c1ccccc1[N+](=O)[O-] | x | -6 | x | 27
COC(=O)C1=C(C)NC(C)=C(C(=O)OC)C1c1ccc(C(C)C)cc1 | 0 | 110* | 40 | -24
COc1ccc(-n2c(SCC(=O)Nc3ccccc3C(F)(F)F)nnc2-c2ccccc2)cc1 | 1 | 5 | x | 5
CC1(C)C=Cc2c(c3occc3c3oc(-c4ccccc4)cc(=O)c23)O1 | 1 | 95* | -8 | -8
Nc1ncnc2c1ncn2C1CCC(CO)O1 (stereo not given) | 3 | -12 | -62 | 1
COc1ccc(Cl)cc1N(CC(=O)Nc1cc(Cl)ccc1C)S(C)(=O)=O | x | -11 | x | -5
Cn1nnnc1SCC(=O)Nc1cccc(Cl)c1 | 2 | -3 | x | -35
C[C@H](CO)N1C[C@H](C)[C@H](CN(C)C)Oc2ccc(NC(=O)Nc3ccc(C(F)(F)F)cc3)cc2CC1=O | x | 41 | x | 1
C[C@@H]1CN([C@H](C)CO)C(=O)c2cccc(NC(=O)C3CC3)c2O[C@@H]1CN(C)Cc1ccc(Cl)c(Cl)c1 | -1 | 33 | 78* | -3
O[C@@H]1[C@@H](O)C=C2CCN3Cc4cc5c(cc4[C@H]1C23)OCO5 (stereo not given in full) | x | 114* | 96* | 63
COC(=O)C(NC(=O)c1ccc([N+](=O)[O-])o1)C(C)C (stereo not given) | x | 113* | x | -9
C[C@H]1CN([C@@H](C)CO)C(=O)c2cc(NC(=O)C3CCCCC3)ccc2O[C@H]1CN(C)Cc1ccc(C(=O)Nc2ccccc2N)cc1 | -4 | 110* | x | 28
CC(=O)Nc1ccc(NC(=O)CN(c2ccc(C)cc2C)S(C)(=O)=O)cc1 | 1 | 7 | x | -9
O=C(CSc1nc(-c2ccc(Cl)cc2)cc(C(F)(F)F)n1)c1ccccc1 | 0 | 32 | x | -18
C[C@@H]1CN([C@@H](C)CO)C(=O)c2cc(NS(=O)(=O)c3ccccc3)ccc2O[C@H]1CN(C)Cc1ccc(C(=O)Nc2ccccc2N)cc1 | -2 | 38 | x | 16
CCOC(=O)Cc1[nH]nc2c1C(C1CC=CCC1)C(C#N)=C(N)O2 (stereo not given) | x | 114* | x | 16
C[C@@H]1CN([C@@H](C)CO)C(=O)c2cc(NC(=O)Nc3ccc4c(c3)OCO4)ccc2O[C@@H]1CN(C)Cc1ccc(C(=O)Nc2ccccc2N)cc1 | -2 | 108* | x | 3
O=S(=O)(Nc1ncccn1)c1ccc(NC(=S)Nc2ccc3c(c2)OCCO3)cc1 | x | -12 | x | -45
C[C@@H]1CN([C@H](C)CO)C(=O)c2cc(NC(=O)Nc3ccc(C(F)(F)F)cc3)ccc2O[C@H]1CN(C)C(=O)Nc1ccc(C(F)(F)F)cc1 | -4 | 109* | 3 | 24
Cc1ccc(S(=O)(=O)Nc2cccc3c2O[C@H](CN(C)Cc2ccc(C(=O)Nc4ccccc4N)cc2)[C@H](C)CN([C@H](C)CO)C3=O)cc1 | -1 | 129* | x | 31
SMILES | PD-1 reverse act | NOMO-1 viab | Shh pathway inh | MITF inhib
Cc1ccc(S(=O)(=O)Nc2ccc3c(c2)C(=O)N([C@@H](C)CO)C[C@@H](C)[C@@H](CN(C)Cc2ccc(Oc4ccccc4)cc2)O3)cc1 | x | 113* | x | 37
C[C@@H]1CN([C@@H](C)CO)C(=O)c2cccc(NC(=O)Nc3ccc(F)cc3)c2O[C@H]1CN(C)Cc1ccc(C(=O)O)cc1 | x | 18 | -44 | -4
COc1cc(C(=O)Nc2cc(-c3nc4ncccc4o3)ccc2C)ccc1OCc1ccc(Cl)cc1 | -11 | 112* | x | u
CN1CCc2cc3c(cc2C2OC(O)c4c(ccc5c4OCO5)C21)OCO3 (stereo not given) | 1 | 14 | -12 | 6
CN(CC(=O)Nc1ccc(C(F)(F)F)cc1)S(=O)(=O)c1ccc(Br)cc1 | -5 | 24 | x | 16
COc1ccc(N(CC(=O)Nc2ccc(I)cc2)S(C)(=O)=O)cc1Cl | 0 | 10 | x | 8
COC(=O)c1ccc(Cl)c(NC(=O)COc2ccc(OC)cc2)c1 | x | 5 | x | -17
Cc1ccc(NC(=O)c2cccc(S(=O)(=O)Nc3cccc(C(=O)O)c3)c2)cc1 | x | -12 | x | 9
CC1(C)CC(=O)C2=C(C1)N(Cc1cccnc1)C(=O)C2(NC(=O)c1ccco1)C(F)(F)F (stereo not given) | 1 | 7 | x | -17
COc1ccc(OC)c(NC(=O)COc2ccc(C(=O)Nc3ccc(Cl)cc3)cc2)c1 | x | 8 | x | 4
Cc1ccc(S(=O)(=O)Nc2ccc3c(c2)C(=O)N([C@H](C)CO)C[C@H](C)[C@H](CN(C)Cc2ccc(Cl)c(Cl)c2)OCCCC[C@@H](C)O3)cc1 | -12 | 111* | -18 | 80
C[C@@H]1CN([C@@H](C)CO)C(=O)c2cc(NS(=O)(=O)c3ccc(Cl)cc3)ccc2O[C@H]1CN(C)Cc1ccc(Cl)c(Cl)c1 | -1 | 119* | 13 | 46
O=[N+]([O-])c1ccc(O)c(C(c2c[nH]c3ccccc23)c2c[nH]c3ccccc23)c1 | 1 | 16 | x | 47
C[C@@H]1O[C@@H](O[C@H]2[C@@H]3C=CO[C@@H](O[C@@H]4O[C@H](CO)[C@@H](O)[C@H](O)[C@H]4O)[C@@H]3[C@@]3(CO)O[C@@H]23)[C@H](OC(=O)/C=C/c2ccc(O)cc2)[C@H](O)[C@H]1O | x | x | 65* | x
S=c1[nH]nc(CSCc2cccc3ccccc23)n1C1CCCCC1 | 0 | 24 | 69* | 18
